# DAX1 inh-1 = inhibitors of human orphan nuclear receptor DAX1 (NR0B1) | AID 504766 | 340,000 tested, 0.99% active | P51843 | HEK293 Gal4-DAX1 luciferase reporter, luminescence | inhibition, % at 6.75 µM;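 active means inhibition above the mean over all tested compounds plus 3 SD, cut at about 4.2% in these data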;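 further: 0% = DAX1-transfected cells with DMSO and 100% = empty-vector control cells with DMSO; inhibition shows as a rise in luminescence from relieved DAX1 repression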
# Target sequence (P51843 207-470 limits assumed): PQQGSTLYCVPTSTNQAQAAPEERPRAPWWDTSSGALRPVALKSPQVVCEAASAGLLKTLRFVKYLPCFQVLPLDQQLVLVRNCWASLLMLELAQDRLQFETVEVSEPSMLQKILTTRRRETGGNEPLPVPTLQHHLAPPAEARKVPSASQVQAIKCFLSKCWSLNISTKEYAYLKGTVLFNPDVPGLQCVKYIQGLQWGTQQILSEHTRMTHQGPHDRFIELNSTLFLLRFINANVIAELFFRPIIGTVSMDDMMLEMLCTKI
# PolyA inhibitor = blocks polyadenylation in yeast reporter cells; S. cerevisiae SKY197-pL101 polyadenylation reporter, beta-gal luminescence; efflux-impaired pdr1/pdr3 knockout yeast; score 100 = 6 SD above DMSO; activity score, % at 12 µM; 300,000 tested, 0.02% active; AID 1875;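 active means lowest replicate activity score at least 50, where 100 means six control SD above control mean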;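 further: yeast exposed to compound for 9 h at 30 °C; higher score means more reporter readthrough which indicates perturbed polyadenylation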
# ssDAF12 agonist = S. stercoralis DAF-12 activation, primary screen | HEK293 ssDAF-12/GRIP1 lit1-tk-luc reporter, luminescence; % of 3 µM dafachronic acid response | activation, % at 6.8 µM | 370,000 tested, 1% active;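 active means activation above the mean over all tested compounds plus 3 SD, cut at about 0.9% in these data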;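 further: 0% = DMSO-only wells and 100% = 3 µM delta7-dafachronic acid wells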
# hgDAF12 agonist = activates the H. glycines DAF-12 receptor ligand-binding domain | activation, % at 6.8 µM | 370,000 tested, 1.8% active | HEK293 GAL4-hgDAF12 UAS-luciferase reporter, agonist luminescence; normalized to butyrate control | AID 687014;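 active means activation above a cutoff set at the mean of all screened compounds plus 3 SD, cut at about 10% in these data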;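 further: 0% = DMSO wells and 100% = sodium butyrate wells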
# hcDAF12 agonist = activates DAF-12 receptor from parasite H. contortus; activation, % at 6.8 µM; HEK293 hcDAF-12 lit1-tk-luc reporter, luminescence; 0% DMSO, 100% Δ7-dafachronic acid; 370,000 tested, 1.4% active;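 active means activation above the mean of all tested compounds plus 3 SD, cut at about 5.5% in these data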;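 further: 100% = response to 3 µM Δ7-dafachronic acid high control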
# DAX1 inh-2 = inhibitors of DAX1 repression of SF-1 activated StAR promoter; HEK293T StAR-luciferase reporter, SF-1/DAX-1 repression relief; inhibition, % at 6.8 µM; 370,000 tested, 1.1% active;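 active means inhibition above the mean over all tested compounds plus 3 SD, cut at about 3.6% in these data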;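 further: 0% = DAX-1 cells with DMSO and 100% = cells lacking DAX-1 with DMSO; higher inhibition means more luminescence from relief of DAX-1 repression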
# hgDAF12 conf = hgDAF-12 agonism, confirmation assay; shares compounds with hgDAF12 agonist; HEK293 GAL4-hgDAF12 luciferase reporter, agonist mode; percent of butyrate response; activation, % at 6.8 µM; 3,300 tested, 80% active; AID 743050;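 active means mean activation over triplicate wells above the hit cutoff derived from the earlier primary screen, cut at about 11% in these data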;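 further: 0% = DMSO low control and 100% = 2 mM sodium butyrate high control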
# LXR ag 2 = counter-screen for DAF-12 agonists: agonists of human LXR-beta | shares compounds with hgDAF12 agonist | HEK293 Gal4-LXR luciferase reporter, 24 h | activation, % at 6.8 µM | 3,300 tested, under 10 active | AID 743051;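 active means mean activation of the triplicate above a set limit carried over from the primary screen, none filed active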
# * = called active by the depositor; . = no result shown. An excerpt weighted towards active compounds, which were near 4.1% of everything screened.
SMILES,DAX1 inh-1,PolyA inhibitor,ssDAF12 agonist,hgDAF12 agonist,hcDAF12 agonist,DAX1 inh-2,hgDAF12 conf,LXR ag 2
Cc1cc(C)c2c(CN(C)Cc3ccccc3)cc(=O)oc2c1,.,.,-0.4,13.5*,-1.9,0.8,-1.5,0.1
COc1ccc(C(=O)OC2CCN(c3ncc(C(F)(F)F)cc3Cl)CC2)cc1,0.7,-17.4,-1.5,0.8,1.1,-0.7,.,.
O=C(N/N=C/c1ccccc1)c1n[nH]c2c1CCCC2,-0.7,15.7,1.1*,17.4*,2.2,3.1,15.8*,0.8
COc1ccc2c(CC(=O)OCC(=O)N3CCc4ccccc43)coc2c1,-1.7,13.4,-0.9,0.6,0.4,0.3,.,.
COc1ccccc1Cc1c(-c2cccc(Cl)c2)nc2ccc(C)cn12,.,.,-0.4,14.9*,2.3,2.9,4.5,0.2
CCn1c(SCc2nc3ccccc3s2)nnc1-c1cccs1,1.2,-17.1,0.0,9.1,4.5,0.5,.,.
CCN1C(=O)N[C@H]2C[C@@H](c3ccccc3)[C@@H](C)[C@@H](C(=O)N3CCCC3)C[C@H]21,.,.,-1.0,-1.1,0.2,-0.6,.,.
COc1ccc(OC)c(/C=C/C(=O)Nc2ccc3c(c2)CCC3)c1,-1.0,-9.9,-1.4,3.7,-3.6,-0.3,.,.
CCOC(=O)N/N=C/c1cn(CCCOc2ccc(C)cc2)c2ccccc12,-2.0,-8.2,-1.0,17.1*,-2.6,-0.5,5.0,0.3
c1ccc(CSc2ccc(-c3ccco3)nn2)cc1,1.4,-12.9,0.0,15.2*,1.0,1.9,14.8*,0.7
COc1ccc(Cn2c(/C=C/c3ccccc3)nc3ccccc32)cc1,2.5,-19.0,0.8,17.6*,6.4*,3.8*,20.0*,0.8
Cc1nc2sc3c(c2c(=O)n1N)CCC3,1.3,11.4,-2.3,1.5,-0.7,2.0,.,.
COc1ccc(OCC(=O)Nc2ccc(C(=O)Nc3ccccc3C(=O)O)cc2)cc1,0.4,-4.6,-1.0,1.3,4.3,0.4,.,.
c1ccc(CCc2nc(-c3ccccn3)no2)cc1,1.8,-6.5,-1.4,9.4,1.8,3.6,.,.
C/C(CC(=O)Nc1cccc(Cl)c1Cl)=N\NC(=O)c1ccccc1N,4.2*,-19.7,0.4,13.5*,4.9,2.4,3.0,0.2
O=C(c1ccccc1)c1cnc(-c2ccccc2)s1,9.3*,-13.1,0.1,16.4*,2.6,3.1,18.0*,1.0
Cc1ccc(C)c(-n2nnnc2SCC(=O)c2ccc3c(c2)NC(=O)CO3)c1,0.5,-1.6,-1.4,2.5,-1.5,0.4,.,.
CC(C)(C)n1nc(C2CC2)c(Br)c1NC(=O)c1ccccc1Cl,.,.,-1.3,0.8,-0.9,1.2,.,.
COC(=O)[C@]12C[C@H](CC(=O)NCCCN3CCCC3=O)C(=O)N(CCc3ccc(OC)c(OC)c3)C1=C[C@H](C(C)(C)C)O[C@@H]2C,.,.,-0.9,2.8,0.5,2.3,.,.
Cc1noc(C(=O)Nc2ccc(F)c(Cl)c2)c1Cl,1.1,-3.7,0.3,7.2,0.8,0.5,.,.
O=C(Nc1ccc2c(c1)OCO2)N1CCN(Cc2ccco2)CC1,0.0,12.9,0.7,20.3*,3.9,3.0,13.8*,0.5
COc1ccc(OCC(=O)N2CCN(C(=O)c3ccc(F)cc3)CC2)cc1,0.5,-7.4,-0.8,-1.4,0.6,3.6,.,.
CCCOc1nccc2c1n(C)c(=O)n2C,.,.,-0.9,1.6,-2.1,-0.8,.,.
COc1cc(/C=N/NC(=O)c2ccccn2)cc2c1OCO2,3.4,-3.4,-0.2,14.5*,2.7,1.6,7.2,0.2
CCN(/C=N/c1sc2c(c1C#N)CCCCC2)CC,2.9,-6.3,-0.6,14.0*,6.1*,2.9,12.8*,0.6
O=c1nc(N/N=C/C=C/c2ccccc2)cn[nH]1,-1.2,2.2,-0.1,15.5*,3.4,2.3,14.2*,0.9
c1ccc(OCc2cc(-c3ccccc3)no2)cc1,1.8,4.8,-0.7,14.3*,4.9,1.2,12.0*,0.4

# Screening results from PubChem BioAssay.
